Values without a mark were called inactive. Results filed as inconclusive are left out. Activity calls are given as the source filed them. Unless noted, calls come from the whole dose curve; as a rule, active = well fitted curve in the direction sought with a large enough effect in the repeat runs; inconclusive = weak or mixed curves; inactive = no such curve, though single readings can be large; an effect the other way counts as inactive or inconclusive.

The nature of experiment [1]: qHTS assay for small molecules that induce genotoxicity in human embryonic kidney cells expressing luciferase-tagged ATAD5 (AID 651632). Note: nearly all actives have a fitted effect of over 15% in size. An outline of the steps: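 HEK293T cells carrying a luciferase reporter tagged to ATAD5 were exposed to compound or DMSO vehicle for 16 hr at 37C, 5% CO2. Amplite was added, and after 30 min at room temperature luciferase activity was read as a marker of ATAD5 induction.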

The nature of experiment [2]: qHTS assay for small molecule agonists of the p53 signaling pathway - cell viability (AID 651633; calls by dose curve;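 note: p53RE-bla HCT reporter cells with a stable beta-lactamase p53 reporter; series mostly up to about 83 µM; nearly all actives have a fitted effect of over 30% in size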). The essentials:
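p53RE-bla cells were treated with compound for 16 hours at 37 C. Cytotoxicity was then measured as CellTiter-Glo luminescence after 30 min at room temperature.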

The nature of experiment [3]: qHTS assay for small molecules that induce genotoxicity in human embryonic kidney cells expressing luciferase-tagged ATAD5 - cell viability (AID 651634; calls by dose curve; note: nearly all actives have a fitted effect of over 25% in size). An outline of the steps: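 HEK293T cells expressing luciferase-tagged ATAD5 were exposed to compound or DMSO for 15.5 hr at 37C, 5% CO2. Viability was then read as live-cell protease activity by CellTiter-Fluor fluorescence after 30 min at 37C.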
Background: qHTS replaces the single test concentration by a dilution series.

The nature of experiment [4]: qHTS assay for small molecule disruptors of the mitochondrial membrane potential - cell viability (AID 720634; calls by dose curve;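 note: human HepG2 liver cancer cells; series mostly up to about 83 µM; nearly all actives have a fitted effect of over 20% in size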). An outline of the steps:
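HepG2 cells seeded overnight at 37 C, then exposed to compound or DMSO for 1 hr at 37 C, 5% CO2. m-MPI dye added, then CellTiter-Glo for 30 min at room temperature; viability read as ATP luminescence.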

Experiment [5] is described as follows: qHTS assay to test for compound auto fluorescence at 590 nm (red) in HepG2 cells (AID 720674). An outline of the steps:
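Seeding: 2,000 HepG2 cells/well, MEM/10% FBS, overnight 37 C. Dosing: compound vs DMSO. Incubation: 1 hr, 37 C, 5% CO2. Read: fluorescence 540 ex/590 em, Rose Bengal sodium as red reference.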

Experiment [6] in a line: qHTS assay to test for compound auto fluorescence at 535 nm (green) in HepG2 cells (AID 720675).
Experiment [7] is described as follows: qHTS assay to test for compound auto fluorescence at 460 nm (blue) in HEK293 cells (AID 720678). The essentials:
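Blue read-out at excitation 405 nm and emission 460 nm follows overnight compound exposure of HEK293 cells at 37C in 5% CO2. Activity is given as auto fluorescence equivalency to triamterene.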

Experiment [8] in a line: qHTS assay to test for compound auto fluorescence at 590 nm (red) in HEK293 cells (AID 720679). An outline of the steps:
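Red channel, Ex/Em 540/590nm; signal expressed as equivalency to Rose Bengal sodium. HEK293, 2,000 cells/well, 10% dialyzed FBS; 23 nL compound pinned after 4-5 hr attachment; overnight 37C/5% CO2 before reading.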

The nature of experiment [9]: qHTS assay for small molecule disruptors of the mitochondrial membrane potential (AID 720635). Note: potency is the fitted concentration of half-maximal effect. The essentials:
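HepG2 cells exposed to compound 1 hr at 37C, then Mito-MPS dye 30 min. Ratio read of aggregate (540/590 nm) versus monomer (490/535 nm) fluorescence.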
% is set by controls: 0 for no effect and ±100 for the full control effect.

Turning to `CC(C)CCOC(=O)CC(C)C`, the Potency entry in experiment [1], in experiment [2], in experiment [3], in [4] and in experiment [7] was “inactive” each time. Moreover, the outcome in experiment [5], in [6] and in experiment [8] was inactive.

In the case of `CCOC(=O)Cn1c(=O)sc2cccc(Cl)c21`, the Potency entry in experiment [1], in experiment [2], in [3], in experiment [4] and in experiment [7] was “inactive” in each case. Besides, the call in [5], in [6] and in [8] was inactive.

On to `CC(C)CCCC(C)CCCC(C)CCCCC(C)CCCC(C)CCCC(C)C` (stereo unspecified), for which the Potency entry in experiment [1], in experiment [2], in [3], in experiment [4] and in [7] was “inactive” in each case. The result in [5] and in [8] was inactive.

For the molecule `CC(C)(C)N(CCO)CCO`, the Potency result in experiment [1], in [2], in experiment [3], in [4], in experiment [9] and in [7] was “inactive” each time. For the same molecule, the molecule was classed as inactive in experiment [5], in experiment [6] and in experiment [8].

On to `C=C(C)[C@@H]1CCC2=CC(=O)C[C@@H](C)[C@]2(C)C1`, for which the Potency result in experiment [1], in experiment [2], in experiment [3], in [4] and in [7] was “inactive” each time. The molecule was classed as inactive in [6] and in experiment [8].

Regarding `CCN1CCCC(OC(=O)C(c2ccccc2)c2ccccc2)C1` (stereo unspecified), the Potency entry in experiment [1], in experiment [2], in [3] and in experiment [4] was “inactive” in each case. Also, the fluorescence, relative to Rose Bengal in [5] was 0.0398% [at 18.6 µM]. In addition, in experiment [6], the fluorescence, % of fluorescein control was 0.107% [at 18.6 µM]. In experiment [7], the fluorescence, % of triamterene is 0.0169% [at 18.6 µM].

On to `C=C(C)C(=O)OCCCCCCCCCCCCCCCCCC`, for which the Potency entry in [1], in experiment [2] and in experiment [3] was “inactive” each time. The fluorescence, relative to Rose Bengal in experiment [5] was -0.0569% [at 18.6 µM]. Further, the fluorescence, % of fluorescein control in experiment [6] was -0.0046% [at 18.6 µM]. The fluorescence, % of triamterene in [7] is -0.0754% [at 18.6 µM]. For the same molecule, the fluorescence, % of fluorescent control in experiment [8] was 0.299% [at 18.6 µM].

Take `CC(C)(C)C(=O)/C=C/c1ccc(Cl)cc1`: the Potency result in [1], in [2], in experiment [3], in [4] and in experiment [7] was “inactive” each time. Moreover, the molecule was classed as inactive in experiment [5] and in experiment [6].

As to `CC/C=C\C#N`, the Potency result in experiment [1], in experiment [2], in [3], in experiment [4] and in experiment [7] was “inactive” each time. The call in [5], in [6] and in experiment [8] was inactive.

As to `Cn1cnc2c(=O)[nH]c(N)nc21`, the Potency result in [1], in experiment [2], in experiment [3], in [4] and in experiment [7] was “inactive” throughout. The call in experiment [5] and in experiment [6] was inactive.

Consider `CCCCCCOC(=O)CC(CC(=O)OCCCCCC)(OC(=O)CCC)C(=O)OCCCCCC`, for which the Potency entry in experiment [1], in experiment [2], in experiment [3], in experiment [4] and in experiment [7] was “inactive” in each case. The call in experiment [5], in experiment [6] and in experiment [8] was inactive.

Turning to `CCCCOCC(C)OCC(C)O` (stereo unspecified), the Potency result in experiment [1], in experiment [2], in [3], in experiment [4], in [9] and in experiment [7] was “inactive” in each case. The result in experiment [5], in experiment [6] and in [8] was inactive.

Turning to `NC(=S)Nc1cccc2ccccc12`, in experiment [1], the activation was 1.78% [at 8.08 µM]. The activity change, negative = cytotoxicity in experiment [2] is -14.4% [at 8.08 µM]; in experiment [4] it was 7.63% [at 8.08 µM]. In experiment [3], the activity, negative = cytotoxicity is -8.88% [at 8.08 µM]. In addition, the ratio activity, negative = MMP loss in [9] is -26.9% [at 8.08 µM]. In addition, the fluorescence, relative to Rose Bengal in [5] was -0.163% [at 3.72 µM]. For the same molecule, the fluorescence, % of fluorescein control in [6] is 0.0274% [at 3.72 µM]. Further, in [7], the fluorescence, % of triamterene is -0.0445% [at 3.72 µM]. In experiment [8], the fluorescence, % of fluorescent control is -0.0728% [at 3.72 µM].

As to `c1cc(CN2CCCCC2)cc(OCCCNc2nc3ccccc3s2)c1`, the Potency entry in [1], in experiment [2], in [3], in experiment [4] and in experiment [7] was “inactive” each time. Also, the molecule was classed as inactive in experiment [5] and in experiment [8].

As to `CC(CCO)CCCC(C)(C)O` (stereo unspecified), the Potency entry in experiment [1], in [2], in experiment [3], in experiment [4] and in experiment [7] was “inactive” each time. In addition, the molecule was classed as inactive in [5], in experiment [6] and in [8].

Turning to `C=CCOCC(O)CS(=O)(=O)O` (stereo unspecified), the Potency result in [1], in experiment [2], in [3], in experiment [4] and in experiment [7] was “inactive” throughout. In addition, the molecule was classed as inactive in [5], in experiment [6] and in experiment [8].

`OC[C@H]1O[C@@H]2O[C@H]3[C@H](O)[C@@H](O)[C@@H](O[C@H]4[C@H](O)[C@@H](O)[C@@H](O[C@H]5[C@H](O)[C@@H](O)[C@@H](O[C@H]6[C@H](O)[C@@H](O)[C@@H](O[C@H]7[C@H](O)[C@@H](O)[C@@H](O[C@H]8[C@H](O)[C@@H](O)[C@@H](O[C@H]9[C@H](O)[C@@H](O)[C@@H](O[C@H]1[C@H](O)[C@H]2O)O[C@@H]9CO)O[C@@H]8CO)O[C@@H]7CO)O[C@@H]6CO)O[C@@H]5CO)O[C@@H]4CO)O[C@@H]3CO`: the Potency result in experiment [1], in experiment [2], in experiment [3], in [4] and in experiment [7] was “inactive” in each case. Besides, the call in experiment [5] and in experiment [6] was inactive.

`C1C2OC2C2C1C1CC2C2OC12` (stereo unspecified): the Potency entry in experiment [1], in experiment [2], in experiment [3], in [4], in experiment [9] and in experiment [7] was “inactive” each time. In addition, the molecule was classed as inactive in [5], in experiment [6] and in experiment [8].

For the molecule `CC1=CCC2C(C1)C2(C)C` (stereo unspecified), the Potency entry in [1], in [2], in experiment [3], in experiment [4] and in experiment [7] was “inactive” throughout. The Potency in experiment [9] was 48.6 µM (active). Moreover, the outcome in experiment [5] and in [8] was inactive.

Regarding `O=C(O)c1cccc(C(=O)O)n1`, the Potency result in experiment [1], in [2], in experiment [3], in [4], in experiment [9] and in experiment [7] was “inactive” in each case. Moreover, the result in experiment [5], in experiment [6] and in experiment [8] was inactive.

As to `O=Cc1ccccc1[N+](=O)[O-]`, the Potency entry in [1], in experiment [2], in [3], in experiment [4] and in [7] was “inactive” throughout. The call in experiment [5] and in experiment [8] was inactive.

Take `C1CCCCCCCCCCC1`: the Potency entry in [1], in experiment [2], in [3] and in experiment [4] was “inactive” throughout. Besides, in [5], the fluorescence, relative to Rose Bengal is -0.0148% [at 18.6 µM]. Also, the fluorescence, % of fluorescein control in experiment [6] was -0.001% [at 18.6 µM]. For the same molecule, the fluorescence, % of triamterene in experiment [7] is -0.115% [at 18.6 µM]. Moreover, the fluorescence, % of fluorescent control in experiment [8] is -0.0949% [at 18.6 µM].

As to `C=C[Si](OC)(OC)OC`, the Potency entry in experiment [1], in experiment [2], in experiment [3], in experiment [4], in [9] and in experiment [7] was “inactive” in each case. Besides, the result in experiment [5], in [6] and in experiment [8] was inactive.
